Consider 11 compounds from PubChem BioAssay.

The nature of the experiment: small-molecule microarray binders of probe aEGFR, primary screen, biochemical, biotinylated probe, 635/667 nm fluorescence (AID 1097).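 Also: probe is a biotinylated anti-EGFR antibody binding compounds printed on slides; score combines fluorescence near 667 nm and signal to noise of each spot.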 To be noted: higher = more signal.
With `COCCOC(=O)N1C(=O)[C@@]2(c3cc(C#CC4(O)CCCCCC4)ccc31)[C@H](C(N)=O)[C@H]1C(=O)O[C@H](c3ccccc3)[C@H](c3ccccc3)N1[C@@H]2c1ccc(OCCO)cc1`, the composite z-score worked out at 0.104.

Turning to `CC(C)C[C@@H]1NC(=O)[C@@H]2C[C@H](C(=O)NCCCCCNC(=O)CS)[C@H](c3ccc(O)cc3)N2C1=O`, the composite z-score was -0.0493.

Regarding `Cc1ccc(S(=O)(=O)N2[C@@H](c3ccccc3)C(C(=O)O)=CC[C@H]2c2ccc(F)cc2)cc1`, the composite z-score is -0.241.

The compound `CCCCCN1CC=CC23O[C@@H]4/C=C\CCCOC(=O)C4[C@H]2C(=O)N(CCO)[C@@H]3C1=O` (stereo partly specified) gave a composite z-score of -0.0987.

The compound `C=C(C(=O)CC[C@@H](OC(=O)c1cccnc1)c1cccc(OCCO)c1)C(C)C` returned a composite z-score of 0.0391.

In the case of `O=C1C2C=CC(C(O)C3CC=CCC3)N(Nc3ccc([N+](=O)[O-])cc3)C2C(=O)N1c1ccccc1` (stereo unspecified), the composite z-score came to 0.298.

For the compound `CCCCC(=C=CC[C@@H](O)c1ccccc1OCCO)C[C@@H](O)c1ccccn1`, the composite z-score is -0.0238.

The compound `COC(=O)[C@]1(Cc2ccccc2CN=[N+]=[N-])N=C(c2ccc(OCCCO)cc2)O[C@@H]1c1ccccc1N=[N+]=[N-]` came in with a composite z-score of -0.297.

In turn, `COCCOC(=O)N1C(=O)[C@@]2(c3cc(C#CC4=CCCCC4)ccc31)[C@H](c1ccc(O)cc1)N1[C@H](c3ccccc3)[C@H](c3ccccc3)OC(=O)[C@H]1[C@@H]2C(=O)N1CCc2cc(OC)c(OC)cc2C1` returned a composite z-score of -0.0065.

Compound `O=C(c1ccccc1)N1Cc2ccccc2C[C@@]2(N=C(c3ccc(OCCCO)cc3)O[C@H]2c2ccccc2)C1=O` gave a composite z-score of 0.024.

`C=CC[C@]1(C(=O)NCCN2CCOCC2)N=C(c2ccc(OCCCO)cc2)O[C@H]1c1ccccc1` showed a composite z-score of 0.174.
